Reference: PubChem BioAssay AID588432 (Broad Institute, 2011)
Activity calls are given as the source filed them.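 How the source made its calls: active means luciferase inhibitors whose fitted dose curve gives a half-maximal potency within ten times the top tested dose; inconclusive means flat curve with 30 to 70% inhibition, or a poor fit; inactive means the rest.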

assay: ADP-Glo luciferase interference without Dyrk1A, dose response, artefact control for Dyrk1A inhibitor project, biochemical, luminescence, cherry-pick, set 04 (AID 588432); conditions: ADP-Glo luminescence without kinase, luciferase artifact; series mostly up to 12 µM; activity change, negative = inhibition: at the top concentration

Activity change, negative = inhibition, inactive:
Clc1ccc(CNc2ncncc2-c2ccc3c(c2)OCO3)cc1Cl -2.3%
CN(Cc1cccs1)c1ncnc2ccc(-c3ccc4c(c3)OCO4)cc12 -1.74%
Cc1occc1CNc1ncnc2ccc(-c3ccc4c(c3)OCO4)cc12 9.98%
Cc1ccc(CNc2ncnc3ccc(-c4ccc5c(c4)OCO5)cc23)o1 0.645%
CCN1/C(=C/C(C)=O)Sc2ccc(OC)cc21 -1.71%
Cc1noc(CN(C)c2ncnc3ccc(-c4ccc5c(c4)OCO5)cc23)n1 -2.83%
Cc1ccc(CNc2ncnc3ccc(-c4ccoc4C)cc23)o1 1.44%
c1cncc(CNc2ncncc2-c2ccc3c(c2)OCO3)c1 -1.1%
c1nc(NCC2CCCOC2)c2cc(-c3ccc4c(c3)OCO4)ccc2n1 (centres undefined) -4.69%
Cc1csc(CNc2ncnc3ccc(-c4ccc5c(ccn5C)c4)cc23)c1 -1.83%
Clc1ccc(CNc2ccnc(-c3ccc4[nH]ncc4c3)n2)cc1Cl -2.95%
FC(F)(F)c1cc(Br)cc(Nc2nccc(-c3ccc4c(c3)OCO4)n2)c1 0.301%
Cn1ccc2cc(-c3ccc4ncnc(NCc5cccc(F)c5)c4c3)ccc21 5.33%
c1csc(CNc2ncnc3ccc(-c4ccc5c(c4)OCO5)cc23)c1 3.72%
Clc1ccc(Nc2nccc(-c3ccc4c(c3)OCO4)n2)cc1 6.82%
Cc1nc(CNc2ncnc3ccc(-c4ccc5c(c4)OCO5)cc23)cs1 0.942%
COc1cc(-c2ccc3ncnc(NCCc4cnc[nH]4)c3c2)cc(OC)c1OC -4.12%
c1csc(CNc2ncnc3ccc(-c4ccoc4)cc23)c1 0.227%
c1cncc(CNc2ccnc(-c3ccc4[nH]ncc4c3)n2)c1 4.93%
Cc1cccc(CNc2ncnc3ccc(-c4cccc(Cl)c4)cc23)c1 -1.34%
CN(C)c1ccc(-c2nccc(NCc3cccs3)n2)cc1 -2.05%
Clc1cc(Cl)cc(CNc2ncncc2-c2ccc3c(c2)OCO3)c1 4.88%
c1csc(CCNc2ncnc3ccc(-c4ccc5c(c4)OCO5)cc23)c1 0.153%
c1cncc(CNc2nccc(-c3ccc4[nH]ncc4c3)n2)c1 -1.45%
c1nc(NCC2CCCO2)c2cc(-c3ccc4c(c3)OCO4)ccc2n1 (centres undefined) 3.45%
CN(Cc1nccs1)c1ncnc2ccc(-c3ccc4c(c3)OCO4)cc12 3.29%
Fc1c(-c2ccc3ncnc(NCc4cccs4)c3c2)ccc2c1OCO2 -2.17%
Clc1ccc(CNc2nccc(-c3ccc4c(c3)OCO4)n2)cc1Cl 4.9%
Brc1cc(Br)cc(CNc2nccc(-c3ccc4c(c3)OCO4)n2)c1 5.61%
Clc1cc(Cl)cc(CNc2cc(-c3ccc4c(c3)OCO4)ncn2)c1 1.87%
Clc1ccc(CNc2nccc(-c3ccc4cn[nH]c4c3)n2)cc1Cl 3.81%
c1cncc(CNc2cc(-c3ccc4c(c3)OCO4)ncn2)c1 -0.561%
Cc1ccsc1CN(C)c1ncnc2ccc(-c3ccoc3)cc12 -6.33%

outcome, inactive:
CCOC(=O)c1ccc(-c2ccc3ncnc(NCc4ccc(C)o4)c3c2)o1
